# Source: PubChem BioAssay (NCI)
# Compounds without any hit were thinned out: in the full panel of roughly 79,000, 15% have a hit. Values without a mark were called inactive. The source made the active and inactive calls. Rule as the data show it: active = growth inhibition above about 70%; inactive = the rest.
# Experiments:
# [1] = NCI Yeast Anticancer Drug Screen. Data for the rad50 strain (AID 155);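 also: 0% = growth of vehicle-only cultures of the same strain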; settings: S. cerevisiae rad50 strain growth inhibition; at 50.0 µM; hits give high values
# How it was run: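 Readout: growth inhibition relative to vehicle-treated cultures. Compound exposure was carried out in a genetically defined yeast strain deficient in DNA damage repair.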
# [2] = NCI Yeast Anticancer Drug Screen. Data for the mec2-1 strain (AID 157); settings: S. cerevisiae mec2-1 strain, at 50.0 µM, hits give high values
# How it was run: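 Readout is yeast growth inhibition, normalised to vehicle-treated controls, in the mec2-1 strain exposed to compound.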
# [3] = NCI Yeast Anticancer Drug Screen. Data for the sgs1 mgt1 strain (AID 161);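 also: 0% = growth of cultures given vehicle only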; settings: S. cerevisiae sgs1 mgt1 strain, at 50.0 µM, hits give high values
# How it was run: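 Yeast cells carrying a defined DNA-repair defect were exposed to test compounds. Growth inhibition was measured relative to vehicle-treated controls.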
# [4] = NCI Yeast Anticancer Drug Screen. Data for the cln2 rad14 strain (AID 165);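 also: 0% = growth equal to vehicle treated cultures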; settings: S. cerevisiae cln2 rad14 strain, at 50.0 µM, hits give high values
# How it was run: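 Relative to vehicle controls, growth inhibition of compound-treated cln2 rad14 yeast was recorded.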
# [5] = NCI Yeast Anticancer Drug Screen. Data for the bub3 strain (AID 167); settings: S. cerevisiae bub3 mutant strain, at 50.0 µM, hits give high values
# How it was run: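 Readout: yeast growth inhibition, expressed relative to vehicle-only wells. The test organism is a mutant strain from a panel with lesions in DNA repair or checkpoint genes.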
# [6] = NCI Yeast Anticancer Drug Screen. Data for the mlh1 rad18 strain (AID 175); settings: S. cerevisiae mlh1 rad18 strain growth inhibition; at 50.0 µM; hits give high values
# How it was run: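 Test agents were incubated with a yeast strain of defined genotype (DNA damage repair defect). Inhibition of growth was derived by comparison with vehicle-exposed cultures.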
SMILES,growth inhibition [1],growth inhibition [2],growth inhibition [3],growth inhibition [4],growth inhibition [5],growth inhibition [6]
CCN(CC)CCOC(=O)c1ccc(N=Nc2cc(NC(C)=O)ccc2O)cc1,3.35%,-3.7%,-0.7%,4.15%,2.35%,5.05%
CCCCCCCOC(=O)C(N)c1ccccc1 (configuration not stated),-5.2%,-32.1%,-22.4%,7.5%,-7.6%,4.1%
CCCCCCCC1CCCC1=O (configuration not stated),-32.1%,-53.6%,-37.8%,5.7%,-31.8%,-0.8%
O=C1C(c2ccccc2Cl)[C@H]2CC=C[C@H]2N1O (some centres not stated),-26.1%,-39.2%,-8.4%,6.65%,-21.6%,-5.35%
Cc1c([N+](=O)[O-])cc(C(=O)O)cc1[N+](=O)[O-],35.6%,-0.15%,16.4%,-7.4%,2.55%,27.9%
Cc1cc(O)c(C(c2c(O)cc(C)c(Cl)c2C)C(Cl)(Cl)Cl)c(C)c1Cl,26.1%,21.9%,30.9%,39.6%,20.6%,18.2%
C#C/C=C/CC1OC(C(Br)CC)CC(Br)C2CC1O2 (configuration not stated),20.6%,16.8%,36.4%,24.4%,32%,-18.2%
O=C(O)Cn1cnc2c(=O)[nH]c(Nc3ccccc3)nc21,24.4%,9.1%,34.9%,5.35%,15.5%,-17.1%
CCC(Nc1ncnc2nc[nH]c12)C(=O)O (configuration not stated),-7.5%,-14.2%,-17.4%,-20.4%,-23.6%,14%
C1CCC(C(CCCCC(C2CCCCC2)C2CCCCC2)C2CCCCC2)CC1,46.5%,-3.8%,27.2%,16.1%,-0.7%,-2.6%
O=C1NC(=O)/C(=C\c2cccc(Br)c2)N1,-7.95%,4.15%,-12.1%,6.8%,24.5%,8.85%
O=c1[nH]c(-c2ccccc2N=NN2CCCCC2)nc2ccccc12,-4.05%,-2.35%,-2.6%,-11.8%,-4.45%,1.8%
CCC/C=N\NS(=O)(=O)c1ccc(NC(C)=O)cc1,4.65%,-28.4%,11.6%,12.6%,-43.7%,27.2%
c1ccc(-c2nnn(-n3nnc(-c4ccccc4)n3)n2)cc1,-13%,12.3%,10.9%,-5.55%,1.3%,25.5%
CSc1nc[nH]c1C(N)=S,-13.1%,3%,2.6%,-7.4%,-24.4%,8.7%
CC(=O)CC(=O)Nc1ccc(Cc2ccc(Br)cc2)cc1,23.7%,-5.55%,9.55%,18.5%,4.15%,18.9%
ClCC(OCc1ccccc1)OCc1ccccc1,-21.6%,4.8%,-4.45%,-36%,12.4%,17.1%
COc1cccc(CC(=O)O)c1OC,22.9%,-4.75%,-12%,1.8%,-3.5%,12.6%
O=C1NC(=O)C(c2ccc(Br)c3ccccc23)=C1O,9.2%,-4.75%,3.05%,-44.5%,-5.25%,-6.25%
CSc1ncnc2[nH]ncc12,4.5%,20.9%,-30.5%,-20.9%,-0.4%,-62.1%
CC1(C)OS2(OC(C)(C)c3ccccc32)c2ccccc21,-10.2%,6.85%,6.5%,8.75%,6.3%,7.65%

SMILES,growth inhibition [1],growth inhibition [2],growth inhibition [3],growth inhibition [4],growth inhibition [5],growth inhibition [6]
Cc1ccc(N=Cc2ccc3c(c2)OCO3)cc1C,8.05%,6.2%,9.65%,40.6%,10.1%,29.2%
COc1ccc(C(C#N)NNC(=O)c2ccccc2O)cc1OC (configuration not stated),14.9%,0.85%,6.6%,4.2%,35.2%,-18.9%
CCOC(=O)C(Br)CN1C(=O)c2ccccc2C1=O (configuration not stated),5.5%,-7.1%,-5.35%,12.6%,42%,13.6%
Cc1ccc(S(=O)(=O)N/N=C/c2cc(I)cc(I)c2O)cc1,99.5% (active),99.3% (active),99.2% (active),99.4% (active),98.3% (active),99.1% (active)
Cc1ccc(C(=O)Nc2ccc3c(c2)Cc2ccccc2-3)cc1,-19.3%,-23.6%,-7.45%,-5%,-20.6%,-10.8%
COc1cc(C[S+]2CCCC2)c(SC)cc1C[S+]1CCCC1,25.4%,50%,40.2%,27.5%,24.1%,23.1%
CN(Cc1ccccc1)C(=O)c1cccc(C(=O)N(C)Cc2ccccc2)c1,9.85%,22.5%,19.1%,13.8%,21.7%,17.6%
CCCCCCCCSC1=NS(=O)(=O)c2ccccc21,64%,28.6%,44.5%,31.1%,49.2%,31.1%
CCOC(=O)NC(=O)c1cn(CCN2CCN(C(=O)NCCCCCCNC(=O)N3CCN(CCn4cc(C(=O)NC(=O)OCC)c(=O)[nH]c4=O)CC3)CC2)c(=O)[nH]c1=O,-12.3%,14.7%,-8.95%,-18.6%,-0.75%,-11.6%
O=C1c2ccccc2-c2ccc([N+](=O)[O-])cc21,35.6%,5.8%,-0.3%,8.65%,-1.3%,-2.85%
CN(C)c1ccc(/C=C(\NC(=O)c2ccccc2)C(=O)Nc2ccccc2C(=O)NCc2ccccc2)cc1,9.95%,11.7%,14.8%,12.3%,5.95%,30.7%
Cc1ccc(/C(O)=C/c2nc3ccccc3oc2=O)cc1,20.2%,35.4%,-7.5%,-18.7%,25.9%,0.85%
O=C(C(c1ccccc1)C(C(=O)N(Cc1ccccc1)Cc1ccccc1)c1ccccc1)N(Cc1ccccc1)Cc1ccccc1 (configuration not stated),-44.8%,7%,-18.9%,-14.3%,-1.35%,28.3%
CS(=O)(=O)Nc1ccc2ccccc2c1,-33.8%,18.8%,-22.5%,5.1%,-3.05%,-3.7%
CCC(=O)SCC[N+](C)(C)C,16.1%,-30.8%,0.2%,8.8%,27.6%,4.55%
O=C(Nc1ccccc1SC(=O)OCc1ccccc1)OCc1ccccc1,30.2%,4.8%,11.6%,38.6%,1.95%,1.3%
O=C1C=C(Sc2ccccc2)c2nccc3c2c1nc1ccccc13,34.9%,7.6%,20.4%,6.55%,20.1%,30%
Oc1cccc2c1N1CCN2CC1,-2.15%,2.55%,11.2%,4.85%,9.6%,10.3%
CC1=CCC2(C#N)CCC1C2O (configuration not stated),15.2%,17.8%,8.1%,22.4%,10.4%,17.6%
Cc1nc(/N=C(\N)Nc2ccc(Cl)c(Cl)c2)[nH]c(=O)c1Cc1ccccc1,2.3%,1.65%,-10.1%,-6.75%,-5.05%,3.65%
COc1cccc(/C=C2\S/C(=N/Nc3nc(C)c(C)s3)NC2=O)c1O,7.7%,16.3%,20.8%,18%,-8.65%,2.2%
